Reference: PubChem BioAssay
Inconclusive results are not listed. Cut-off read from the data, not from the text of the source: active = percent of DMSO control GFP below about 86%; inactive = the rest, inconclusive results apart.

assay: yeast TOR pathway RPL19A-GFP modulators, primary screen, cell-based, S. cerevisiae, multiplex flow cytometry (AID 1862);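 note: lower values mimic rapamycin by blocking the RPL19A rise seen in DMSO cells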; settings: S. cerevisiae RPL19A-GFP strain, flow cytometry fluorescence, 3 h; at 10 µM; hits give low values

Percent of DMSO control GFP, inactive:
Fc1ccc(-n2cc(CNCCc3ccccn3)c(-c3ccccc3Cl)n2)cc1 106%, CO[C@@]1(NC(=O)Cc2cccs2)C(=O)N2C(C(=O)O)=C(COC(N)=O)CS[C@@H]21 91.5%, N#CCC(N)=C(C#N)C#N 91.5%, O=C(OCCN1CCOCC1)c1cccs1 104%, CC(=O)c1cc2c(cc1NC(=O)c1ccco1)OCCO2 103%, CC(C)NS(=O)(=O)c1ccc(OCC(=O)Nc2cccc(F)c2)cc1 101%, COc1ccc2[nH]c(CN3CCN(CC(C)C)C(CCO)C3)c(C)c2c1 (stereo not drawn) 98.8%, Cc1ccsc1C1NC(=O)c2ccccc2N1 (stereo not drawn) 103%, Fc1ccc(NC(=S)Nc2ccccc2Cl)cc1 91.1%, CCN1C(=O)C(CC(=O)Nc2ccc(F)cc2)N(Cc2ccco2)C1=S (stereo not drawn) 99%, Cc1ccc2c(c1C)NC(C(=O)O)C1CC=CC21 (stereo not drawn) 102%, c1cc(-c2ccncc2)ccn1 99.7%, NS(=O)(=O)c1ccc(CCNC(=O)C2CCCN2C(=O)OCc2ccccc2)cc1 (stereo not drawn) 97.2%, CC(C)CN1CCN(Cc2cccn2-c2ccccn2)CC1CCO (stereo not drawn) 90.9%, CC(C)COCC(CN(Cc1ccccc1)c1ccccc1)N1CCCC1 (stereo not drawn) 93.5%, CS(=O)(=O)NCc1ccc(C(=O)NCc2ccccc2)cc1 98.4%, COc1cc(NC(=S)NN2CCN(C)CC2)cc(OC)c1OC 105%, CC(=O)[C@@H]1[C@@H](C(=O)c2ccc(C)cc2)[C@]2(C(=O)Nc3ccccc32)[C@H]2C=Cc3cc(F)ccc3N12 97.4%
